The panel holds about 79,000 compounds, 15% with a hit somewhere; the sample as a whole holds those more often. Active and inactive are the calls of the source. Cut-off read from the data, not from the text of the source: active = growth inhibition above about 70%; inactive = the rest.
Assays:
[1] = NCI Yeast Anticancer Drug Screen. Data for the rad50 strain (AID 155);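 note: 0% = growth of vehicle-only cultures of the same strain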; conditions: S. cerevisiae rad50 strain growth inhibition, active compounds read high
Method in brief: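 Cells are treated with compound, grown, and their growth is then scored against vehicle-only cultures of the same repair-deficient yeast strain.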

[2] = NCI Yeast Anticancer Drug Screen. Data for the mec2-1 strain (AID 157); conditions: S. cerevisiae mec2-1 strain, active compounds read high
Method in brief: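 Readout is yeast growth inhibition, normalised to vehicle-treated controls, in the mec2-1 strain exposed to compound.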

[3] = NCI Yeast Anticancer Drug Screen. Data for the sgs1 mgt1 strain (AID 161);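 note: 0% = growth of cultures given vehicle only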; conditions: S. cerevisiae sgs1 mgt1 strain, active compounds read high
Method in brief: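 Percent growth inhibition was derived by comparing compound-exposed mutant yeast with vehicle-exposed cultures. The strain carries alterations in DNA damage repair.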

[4] = NCI Yeast Anticancer Drug Screen. Data for the cln2 rad14 strain (AID 165);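 note: 0% = growth equal to vehicle treated cultures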; conditions: S. cerevisiae cln2 rad14 strain, active compounds read high
Method in brief: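 Relative to vehicle controls, growth inhibition of compound-treated cln2 rad14 yeast was recorded.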

[5] = NCI Yeast Anticancer Drug Screen. Data for the bub3 strain (AID 167); conditions: S. cerevisiae bub3 mutant strain, active compounds read high
Method in brief: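 Part of a panel of yeast mutants defective in DNA damage repair or cell cycle regulation. Each strain is grown with compound, and inhibition is calculated relative to solvent-treated cultures.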

[6] = NCI Yeast Anticancer Drug Screen. Data for the mlh1 rad18 strain (AID 175); conditions: S. cerevisiae mlh1 rad18 strain growth inhibition, active compounds read high
Method in brief: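 Test agents were incubated with a yeast strain of defined genotype (DNA damage repair defect). Inhibition of growth was derived by comparison with vehicle-exposed cultures.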

[7] = at 5.0 µM (retest, dose inferred, filed as 0.5)
[8] = at 50.0 µM (retest, dose inferred, filed as 5.0)

Measured: growth inhibition

CC(=O)OC1=C(Br)CCc2ccccc21
inactive: [1]; [7] 13% | [2]; [7] 13% | [3]; [7] 41% | [4]; [7] 11% | [5]; [7] 18% | [6]; [7] 39%
active: [1]; [8] 99% | [1]; at 50.0 µM 98.2% | [2]; [8] 100% | [2]; at 50.0 µM 97.3% | [3]; [8] 99% | [3]; at 50.0 µM 91.2% | [4]; [8] 98% | [4]; at 50.0 µM 86.3% | [5]; [8] 100% | [5]; at 50.0 µM 88.3% | [6]; [8] 99% | [6]; at 50.0 µM 89.6%

CC1=NN(c2nc(N)nc(NS(=O)(=O)c3cc(C)c(Cl)cc3S)n2)C(C)(C)C1
inactive: [1]; [7] 29% | [1]; [8] 13% | [1]; at 50.0 µM 9.1% | [2]; [7] -1% | [2]; [8] -12% | [2]; at 50.0 µM -9.55% | [3]; [7] -2% | [3]; [8] 9% | [3]; at 50.0 µM 35.9% | [4]; [7] 4% | [4]; [8] 10% | [4]; at 50.0 µM 46.2% | [5]; [7] 11% | [5]; [8] -17% | [5]; at 50.0 µM 9.85% | [6]; [7] -3% | [6]; [8] 4% | [6]; at 50.0 µM 20%

CN(/N=C\c1ccc(Cl)cc1)C(c1ccc(Cl)cc1)N(C)/N=C/c1ccc(Cl)cc1 (stereo not given)
inactive: [1]; [7] -1% | [1]; at 50.0 µM 29% | [2]; [7] 2% | [2]; at 50.0 µM 9.5% | [3]; [7] -3% | [4]; [7] 3% | [4]; [8] 67% | [4]; at 50.0 µM 45.5% | [5]; [7] -2% | [5]; [8] 66% | [5]; at 50.0 µM 16.6% | [6]; [7] -3% | [6]; at 50.0 µM 30.2%
active: [1]; [8] 70% | [2]; [8] 84% | [3]; [8] 94% | [3]; at 50.0 µM 80.2% | [6]; [8] 85%

Cc1c(NC(=O)/C(=N/NC(=S)N=N)C2C(=O)CC(C)(C)CC2=O)c(O)c2ccccc2c1O
inactive: [1]; [7] 14% | [2]; [7] 7% | [3]; [7] 7% | [4]; [7] -1% | [4]; at 50.0 µM 47% | [5]; [7] 16% | [6]; [7] 9%
active: [1]; [8] 98% | [1]; at 50.0 µM 95.3% | [2]; [8] 99% | [2]; at 50.0 µM 81.2% | [3]; [8] 99% | [3]; at 50.0 µM 84.8% | [4]; [8] 99% | [5]; [8] 98% | [5]; at 50.0 µM 90.9% | [6]; [8] 98% | [6]; at 50.0 µM 93%

O=C1OC(c2cccc(Cl)c2)=N/C1=C\C=C/c1ccccc1
inactive: [1]; [7] -3% | [1]; [8] -10% | [1]; at 50.0 µM 14.1% | [2]; [7] -27% | [2]; [8] -15% | [2]; at 50.0 µM -7.9% | [3]; [7] -8% | [3]; [8] 1% | [3]; at 50.0 µM 17.6% | [4]; [7] 19% | [4]; [8] 21% | [4]; at 50.0 µM 11.8% | [5]; [7] -1% | [5]; [8] -10% | [5]; at 50.0 µM 11.9% | [6]; [7] -16% | [6]; [8] -39% | [6]; at 50.0 µM 3.9%

COc1ccc(/C=C/c2ccnnc2)c(OC)c1OC
active: [2]; at 50.0 µM 79.5% | [6]; at 50.0 µM 93.7%
inactive: [1]; [7] -7% | [1]; [8] 6% | [1]; at 50.0 µM 53.2% | [2]; [7] -3% | [2]; [8] 8% | [3]; [7] -6% | [3]; [8] 5% | [3]; at 50.0 µM 28.6% | [4]; [7] -4% | [4]; [8] 39% | [4]; at 50.0 µM 52.8% | [5]; [7] -5% | [5]; [8] 15% | [5]; at 50.0 µM 39.3% | [6]; [7] -6% | [6]; [8] 2%

Cn1c2c(c3ccccc31)CCN(CCN1CCN(c3ccccc3)CC1)C2=O
inactive: [1]; [7] 30% | [1]; [8] 31% | [2]; [7] 21% | [2]; [8] 29% | [2]; at 50.0 µM 43% | [3]; [7] 28% | [3]; [8] 37% | [4]; [7] 26% | [4]; [8] 24% | [4]; at 50.0 µM 60.6% | [5]; [7] 32% | [5]; [8] 43% | [5]; at 50.0 µM 67.5% | [6]; [7] 32% | [6]; [8] 35% | [6]; at 50.0 µM 59.8%
active: [1]; at 50.0 µM 71.9% | [3]; at 50.0 µM 79%

O=C1c2ccccc2CC(Br)c2ccccc21 (stereo not given)
inactive: [1]; [7] -2% | [2]; [7] -4% | [2]; at 50.0 µM 27.4% | [3]; [7] 3% | [4]; [7] -77% | [4]; at 50.0 µM 1.7% | [5]; [7] -10% | [5]; [8] -3% | [5]; at 50.0 µM 42.5% | [6]; [7] 1%
active: [1]; [8] 97% | [1]; at 50.0 µM 97.2% | [2]; [8] 94% | [3]; [8] 94% | [3]; at 50.0 µM 81.8% | [4]; [8] 80% | [6]; [8] 98% | [6]; at 50.0 µM 97.7%

ClC1=C(Cl)C(Cl)=C(Cl)C1
active: [1]; [8] 93% | [1]; at 50.0 µM 88.2% | [2]; [8] 97% | [3]; [8] 93% | [4]; [8] 85% | [5]; [8] 96% | [5]; at 50.0 µM 79.9% | [6]; [8] 96% | [6]; at 50.0 µM 91.5%
inactive: [1]; [7] 6% | [2]; [7] 7% | [2]; at 50.0 µM 51.4% | [3]; [7] 10% | [3]; at 50.0 µM 48.5% | [4]; [7] 5% | [4]; at 50.0 µM 3.55% | [5]; [7] 4% | [6]; [7] 0%

O=C(O)CSc1nnc2c3ccccc3c3ccccc3c2n1
active: [1]; [8] 70% | [6]; [8] 71%
inactive: [1]; [7] -14% | [1]; at 50.0 µM 48% | [2]; [7] 6% | [2]; [8] 46% | [2]; at 50.0 µM 30.1% | [3]; [7] -2% | [3]; [8] 55% | [3]; at 50.0 µM 7.8% | [4]; [7] -33% | [4]; [8] 65% | [4]; at 50.0 µM 47.7% | [5]; [7] 17% | [5]; [8] 53% | [5]; at 50.0 µM 54.9% | [6]; [7] 9% | [6]; at 50.0 µM 47.1%

Source: PubChem BioAssay (NCI)
